The campaign covered roughly 48,000 compounds. About 13,000 (27%) showed an effect of 50% or more. Some of the results follow.
Test system: Wolbachia pipientis
Assay: Anti-Wolbachia Cell-Based Screen
Assay type: functional
Set-up: scale not given: in the data most compounds retested in dose-response had high values
Conditions: 5 µM

| Structure (SMILES) | Percent Effect [%] |
| --- | --- |
| CN(CC1(O)CCCN(c2ccccn2)C1)C(=O)Cc1ccsc1 (stereo not drawn) | -7.252 |
| CC(C)N1CC[C@@H]2[C@H](COCC3CC3)CN(C)C(=O)[C@@H]2CC1.O=C(O)C(F)(F)F | -0.4638 |
| Cc1cc(C)c2c(c1)C(NC(=O)CSc1nnc[nH]1)CCO2 (stereo not drawn) | 8.701 |
| CC1c2ncc(COc3cccnc3)n2CCN1C(=O)Cc1ccco1.O=C(O)C(F)(F)F (stereo not drawn) | 6.97 |
| CCOC(=O)C1CC2(CCCCC2)N2CCC(=O)N12 (stereo not drawn) | 121.9 |
| CCn1nccc1CNC(=O)NC1CCCCC1 | 13.66 |
| CC(C)CC(C)N(C)C(=O)CCn1cccn1 (stereo not drawn) | 9.677 |
| CC(C)=CCN1CCN(CCCOc2ccccc2)[C@H]2CS(=O)(=O)C[C@H]21 | -8.839 |
| CC(=O)N1CCC2(CC1)C(=O)N(C)c1ccc(F)cc12 | -20.1 |
| Cc1ccnc(NC(=O)c2cc(C)oc2C)c1 | 11.88 |
| O=C1OCCN1CCSc1nnnn1C1CCOCC1 | 4.471 |
| CCn1c(C2CCCN(Cc3nccn3CCOC)C2)nn(C)c1=O (stereo not drawn) | 3.298 |
| CCC1(CC)C(=O)NC(=O)N=C1Nc1ccc(C)cc1 | 121.1 |
| COc1cc(N2CC[C@@H](OC)[C@@H]2Cc2cnn(C)c2)ncn1 | 110.7 |
| COCCn1cc(C(=O)N2CCCC(n3cncn3)C2)ccc1=O (stereo not drawn) | -8.291 |
| O=C(Cn1cnc2cc3c(cc21)OCCCO3)NC1CCCCC1 | 96.56 |
| Cc1cccc(O[C@H]2COCCN(C3CCOCC3)C2)n1 | -0.8542 |
| COC(=O)CCCNC(=O)COc1ccccc1C(F)(F)F | -5.238 |
| CC(C#N)CSc1ccccc1NCC(=O)NC1CCCCC1 (stereo not drawn) | -11.09 |
| CC(=O)N1CCC2(CC1)CC(N1CCOCC1)c1ccc(C)cc12.O=C(O)C(F)(F)F (stereo not drawn) | 0.6002 |
| COC(=O)c1ccc(S(=O)(=O)NCC(O)c2sccc2C)cc1 (stereo not drawn) | 1.544 |
| Cc1nc[nH]c1-c1nccn1CCCN(C)C | -1.575 |
| COCCN(CC(F)F)c1cc(C(F)(F)F)nc2ncnn12 | -7.811 |
| O=C(O)C1(Cc2ccc(F)cc2F)CCCN(Cc2ccccn2)C1 (stereo not drawn) | -12.03 |

| Structure (SMILES) | Percent Effect [%] |
| --- | --- |
| CN(C)C(=O)c1ccn(-c2ccc3ccccn23)n1 | 2.89 |
| Cc1nc(CN(C)C2CCN(CCCOc3ccccc3C)C2)no1 (stereo not drawn) | 109.1 |
| O=C([C@H]1COC[C@H]2CN(C3CCOCC3)C[C@H]21)N1CCCCO1 | 5.01 |
| O=C(CC1CCCO1)NCc1ccc(Br)cc1F (stereo not drawn) | 3.91 |
| CC(C)(C)SCCNC(=O)[C@@]12CNC[C@@H]1CN(S(C)(=O)=O)C2 | 5.951 |
| COCCC1COC2(CCN(C(=O)C3CCC3)CC2)C1 (stereo not drawn) | -7.726 |
| COc1cc(N2CC3(CCN(S(C)(=O)=O)C3)C2)ncn1.O=C(O)C(F)(F)F | -16.93 |
| CNC(=O)C1CCCCN1C(=O)c1csc(-c2ccc(C)cc2)n1 (stereo not drawn) | -3.515 |
| Cc1nn(C)cc1CNC(=O)c1cn(CCC2CCCCN2)nn1 (stereo not drawn) | 3.544 |
| COc1cc(C)cc(C(C(=O)O)N(C)Cc2ccncc2C)c1OC (stereo not drawn) | 4.518 |
| Cc1cc(C)n(CCN2CCN(C(=O)c3cc4ccccc4o3)CC2)n1 | 9.033 |
| CCS(=O)(=O)c1ccc2c(c1)OCCCO2 | -4.006 |
| COc1ccc(CCn2cnnc2[S+](C)[O-])cc1 (stereo not drawn) | -1.402 |
| O=C(COc1ccccc1)N1C[C@@H]2COC[C@]2(COc2cccnc2)C1.O=C(O)C(F)(F)F | 107.1 |
| CCCn1ncc(C2CC(=O)NCc3nc4cc(C)ccn4c32)c1C (stereo not drawn) | 7.732 |
| COCCN(Cc1cccs1)C(=O)c1ccc(=O)n(C)c1 | -19.51 |
| CSc1ccc(OCCN2CCNC(=O)CC2)cc1 | 106.2 |
| Cc1cc(C(=O)N(C)Cc2ccccc2OCC(C)C)cc(=O)[nH]1 | 5.839 |
| O=C(CCc1ccncc1)Nc1ccc(OCC2CCOCC2)cc1 | 5.919 |
| CC(=O)c1cccc(NC(=O)C2CN(S(=O)(=O)C3CC3)C2)c1 | 8.617 |
| CCc1ncc2c(n1)CN(CC(=O)Nc1nnc(C)s1)CC2 | -0.5205 |
| CNC(=O)CN1CCCC1c1ccccc1Br (stereo not drawn) | 2.059 |
| CS(=O)(=O)N1CC[C@H]2OCC[C@@]2(C(=O)NCCc2ccccn2)C1.O=C(O)C(F)(F)F | 88.95 |
| COc1cc(CNc2ccccc2Cl)ccc1OCC(=O)O | 86.61 |

| Structure (SMILES) | Percent Effect [%] |
| --- | --- |
| Cc1nc(CNCC2Cn3nncc3CO2)cs1.O=C(O)C(F)(F)F (stereo not drawn) | 95.04 |
| O=C(c1ccco1)N1CCCC2(CCN(CCN3CCCC3)C2=O)C1 (stereo not drawn) | 0.2637 |
| CS(=O)(=O)CCCC(=O)Nc1cc(Cl)c(Cl)cn1 | 1.598 |
| Cc1cccc(C2(NC(=O)CCCn3cncn3)CCCC2)c1 | -10.46 |
| COc1ccccc1C(C)Nc1ncc(C(N)=O)cc1Cl (stereo not drawn) | 2.47 |
| CC(C)C(=O)N1CCC12CCCN(C(=O)c1ccnnc1)C2 (stereo not drawn) | -3.572 |
| CS(=O)(=O)N1CCCC12CCCN(C(=O)c1ccno1)C2 (stereo not drawn) | -3.748 |
| CN(C)CCn1c(=O)oc2ccc(NC(=O)C3CCCO3)cc21 (stereo not drawn) | 1.023 |
| Cc1ccccc1S(=O)(=O)NC(=O)C1(c2ccccc2)CCC1 | 93.86 |
| N#Cc1cccnc1N1CCN(C(=O)c2cccs2)CC1 | -4.28 |
| Cn1cc(C(=O)Nc2ccc(CN3CCOCC3)cn2)cn1 | -16.87 |
| O=C(NCCC1CN(Cc2cccnc2)CCO1)c1ccsc1 (stereo not drawn) | -9.218 |
| O=C(CS(=O)(=O)Cc1cc(Cl)c2c(c1)OCO2)N1CCCC1 | 112.9 |
| CCC1CN(C(=O)c2ccccc2N(C)C)CCN1C(C)C (stereo not drawn) | -1.815 |
| NC(=O)C1(CCCc2ccncc2)CCCN1 (stereo not drawn) | 96.03 |
| CC(C)(C)CC(=O)N1CSCC1C(=O)NCc1cccc(C#N)c1 (stereo not drawn) | -25.6 |
| Cn1cc(C(=O)Nc2ccc3c(c2)CN(C(=O)C2CC2)CC3)nn1 | 116.9 |
| COC(=O)c1cnc2c(c(C)nn2C)c1OC | 97.33 |
| CC(C)Oc1ccccc1NC(=O)N1CCC(n2cncn2)CC1 | 90.39 |
| COc1ncc(Cl)c(NCc2ccc([S+](C)[O-])cc2)n1 (stereo not drawn) | -2.144 |
| COCCC(=O)N1C[C@H](C(C)C)[C@@H](N(C)C)C1 | 108.6 |
| C=C(C)CN1CCC(NC(=O)NCCc2cccc(C(N)=O)c2)CC1 | -8.268 |
| Cc1cc(=O)[nH]c(=O)n1Cc1ccccc1 | -6.606 |
| Cc1ccc(NCc2ccccc2C#N)cc1-n1cnnn1 | 14 |

| Structure (SMILES) | Percent Effect [%] |
| --- | --- |
| CNS(=O)(=O)CC1CCCN1c1ccc(Cl)cn1 (stereo not drawn) | -0.6453 |
| CCC(=O)N1CCC(O)(c2ncc(OC)nc2OC)CC1 | -0.9107 |
| Cc1nc2c(c(N3CCC4(CCCNC4=O)C3)n1)CCC2 (stereo not drawn) | 3.026 |
| Cc1nc(CCNC(=O)NCc2ccc(N(C)C)nc2)cs1 | 2.776 |
| CC(C)NC(=O)N[C@H]1C[C@@H](c2nc(-c3ccncc3)no2)N(C)C1 | -7.5 |
| CC(=O)N1CCC(c2nccnc2CNC(=O)c2cc[nH]n2)CC1 | 109.1 |
| Clc1cc(NCc2ccncc2)nc2[nH]ccc12 | 93.22 |
| Cc1cc(C)n(CC2CN(Cc3cscn3)CCO2)n1 (stereo not drawn) | -9.283 |
| COc1c(CNCC(c2cccc(F)c2)N(C)C)c(C(C)C)nn1C (stereo not drawn) | 10 |
| CCN(CC)c1ncnc2c(C)nn(CC)c12 | 92.35 |
| Cc1noc([C@@H]2C[C@H]3OCC[C@H]3N(Cc3ccoc3)C2)n1 | 14.51 |
| O=c1[nH]nc(-c2cccs2)c2sc(N3CCOCC3)nc12 | -14.46 |
| Cn1nc(C(=O)NC2CCCC2)cc1NC(=O)C1CC1 | 3.278 |
| Cc1nn(C)c2nc(N(CCOc3ccccc3)CC3CCCO3)sc12 (stereo not drawn) | -19.55 |
| COCc1noc(Cn2c(C3CC3)nc3ccccc32)n1 | 95.56 |
| COc1ccccc1C(=O)N1CCC(O)(c2cccc(C)c2C)CC1 | 6.429 |
| CCc1nnc(Nc2cc(C)nc(C3CCN(c4cnccn4)C3)n2)s1 (stereo not drawn) | 134.1 |
| FC(F)(F)c1cccnc1N1CCC(OC2CCOCC2)CC1 | 1.629 |
| Cc1oc(C(C)C)cc1C(=O)N1C[C@H]2CC[C@@H]1CN(c1ncccn1)C2 | 6.387 |
| CC(c1cccc(Cl)c1)N1CCN(S(C)(=O)=O)CC1 (stereo not drawn) | 0.53 |
| CN(CC1COc2ccccc2O1)C(=O)NCCCn1cncn1 (stereo not drawn) | -12.38 |

Source: ChEMBL document CHEMBL3988442, “University of Dundee, Small-Polar-MMV Screening Library” (2021)
